ALOX12 inh: inhibitors of human 12S-lipoxygenase ALOX12. P18054. purified 12hLO, xylenol orange hydroperoxide absorbance. Potency, µM (series often up to 108 µM), for the others: top-dose activity change, negative = inhibition, hits mostly inhibitors. 1.1% of 580,000 active; further: on the % scale 0 is the no-effect control and ±100 the full control effect
Target sequence (P18054 whole entry, looked up): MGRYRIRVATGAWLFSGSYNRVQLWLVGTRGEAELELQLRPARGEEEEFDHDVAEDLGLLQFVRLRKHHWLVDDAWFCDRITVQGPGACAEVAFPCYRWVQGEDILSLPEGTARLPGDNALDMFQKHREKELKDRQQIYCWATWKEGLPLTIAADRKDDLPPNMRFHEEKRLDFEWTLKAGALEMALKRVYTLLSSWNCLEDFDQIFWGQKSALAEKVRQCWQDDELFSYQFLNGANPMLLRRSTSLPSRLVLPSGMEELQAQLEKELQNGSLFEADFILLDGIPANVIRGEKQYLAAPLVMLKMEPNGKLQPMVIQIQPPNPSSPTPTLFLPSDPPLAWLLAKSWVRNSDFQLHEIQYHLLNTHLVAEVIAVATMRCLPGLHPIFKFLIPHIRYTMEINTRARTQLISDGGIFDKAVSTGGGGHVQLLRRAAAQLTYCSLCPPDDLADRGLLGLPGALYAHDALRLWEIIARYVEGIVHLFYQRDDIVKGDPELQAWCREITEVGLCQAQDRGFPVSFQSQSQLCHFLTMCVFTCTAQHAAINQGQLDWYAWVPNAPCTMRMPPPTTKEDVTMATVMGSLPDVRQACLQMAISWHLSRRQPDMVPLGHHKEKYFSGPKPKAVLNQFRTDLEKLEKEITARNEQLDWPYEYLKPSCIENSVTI
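Hydroperoxide product was detected by ferrous iron/xylenol orange as the 573 to 405 nm absorbance ratio. Arachidonic acid at 40 uM (final) was turned over for 30 min at room temperature by 150 nM human 12hLO, pH 7.0 Hepes buffer, after 15 min compound preincubation.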
BAZ2B inh: BAZ2B (human) inhibition. Q9UIF8. Potency, µM (series often up to 114 µM), without a hit: top-dose activity change, negative = inhibition, usual class: inhibitors. 4.4% of 360,000 active. AlphaScreen BAZ2B-H3K14Ac peptide displacement; further: on the % scale 0 is the no-effect control and ±100 the full control effect; nearly all actives have a fitted effect of over 60% in size
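AlphaScreen luminescence quantifies BAZ2B engagement of H3K14Ac peptide; the protein and biotinylated peptide are both at 50 nM final, buffer PBS pH 7.4 with 0.01% Tween-20, all steps at room temperature.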
HP1b binding inh: blocks HP1-beta chromodomain binding to methylated histone tails. P83916. AlphaScreen HP1-beta / biotin-H3K9me3 peptide binding. Potency, µM (highest dose often 114 µM), for inactives: top-dose activity change, negative = inhibition, actives largely listed as inhibitors. 0.56% of 390,000 active; further: nearly all actives have a fitted effect of over 70% in size
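AlphaScreen: HP1-beta (50 nM) preformed 30 min with biotin-H3(1-18)K9me3 peptide (50 nM) in PBS pH 7.4, 0.01% Tween-20. Compound added for 30 min at RT, then streptavidin donor/nickel chelate acceptor beads (10 ug/mL) for 30 min.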
JMJD2A Tudor: inhibitors of human JMJD2A Tudor domain; O75164; AlphaScreen JMJD2A-Tudor / H3K4me3 peptide binding; Potency, µM (doses to about 114 µM), for inactives: at the highest dose activity change, negative = inhibition, actives largely listed as inhibitors; 4.4% of 390,000 active; AID 504339; further: on the % scale 0 is the no-effect control and ±100 the full control effect; nearly all actives have a fitted effect of over 50% in size
G9a block: G9a (human) methyltransferase inhibition. G9a H3K9 monomethylation, AlphaScreen, 2 h. Potency, µM (top dose mostly 102 µM), without a hit: top-dose activity, negative = inhibition, actives largely listed as inhibitors. 8.8% of 350,000 active; further: on the % scale 0 is the no-effect control and ±100 the full control effect; nearly all actives have a fitted effect of over 75% in size
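Step 1: enzyme (final 20 nM) with compound, 15 min RT. Step 2: substrate peptide 500 nM and SAM 20 uM, 2 h RT. Step 3: anti-H3K9me1 antibody and AlphaScreen beads, 10 min, then plate read.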
Sfp inh: Sfp phosphopantetheinyl transferase inhibition | Q9F4F7 | Biochemical Sfp PPTase activity, qHTS | Potency, µM, without a hit: largest response in the series, negative = inhibition, usual class: inhibitors | 3.5% of 310,000 active;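 further: the enzyme is Sfp with the accession as filed and its product quenches rhodamine fluorescence; 0% = enzyme reaction without inhibitor and -100% = no enzyme wells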
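Sfp 15 nM + cpd, 15 min RT; start w/ rhodamine-CoA 5 uM, BHQ-2-YbbR 12.5 uM (final); 50 mM Hepes pH 7.6, 10 mM MgCl2, 0.01% NP-40, 0.01% BSA; read 525/598 nm at 0 and 30 min.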
The depositor's hits bear a star; ! = repeats disagree; [ ] = dose if it differs, or a comment. This is a sample that favours compounds with a hit; in the whole collection about 8.7% have one here. The call rests on the fitted dose curve; in most records, active means well fitted curve in the direction sought with a large enough effect; inconclusive means small, poorly fitted or top-dose-only effect, or another doubt; inactive means no such curve, though single readings can be large; an effect the other way counts as inactive or inconclusive. Potency means the concentration at half of the fitted maximal effect.

Screening CNc1nc(NCc2ccccc2)c2ccccc2n1 returned ALOX12 inh 0%, BAZ2B inh 0%, HP1b binding inh 41%, JMJD2A Tudor -12%, G9a block -10% and Sfp inh 1%.
`O=C(NCc1nnc(SCC(=O)N2CCN(c3ccccc3)CC2)o1)c1ccc(F)cc1` gave ALOX12 inh 4%, BAZ2B inh -25%, HP1b binding inh 63%, JMJD2A Tudor -11%, G9a block 79µM* and Sfp inh -18%.
O=C(NC(=S)Nc1ccc(O)cc1)c1cncc(Br)c1 was read as ALOX12 inh inconclusive, HP1b binding inh 10% and JMJD2A Tudor -18%.
Screening Cc1noc(C)c1-c1nc(N(C)Cc2ccco2)c2ccccc2n1 returned ALOX12 inh -22%, G9a block -31%[0.501 µM] and Sfp inh 79µM*.
`Cc1cccc(C)c1NC(=O)CCCCCC1NC(=O)NC1C` (stereo unspecified) gave ALOX12 inh -8%, BAZ2B inh 8.9µM*, HP1b binding inh 53%, JMJD2A Tudor 3%, G9a block 13µM* and Sfp inh -5%.
C/C(=N\OCc1nc2ccccc2c(=O)n1/N=C/c1cc(C)cc([N+](=O)[O-])c1O)c1ccccc1 was read as ALOX12 inh inconclusive, BAZ2B inh 7.9µM*, HP1b binding inh 33%, JMJD2A Tudor -4% and Sfp inh -23%.
For O=C(NNc1nc2ccc(Cl)cc2s1)c1cc(-c2cccs2)nc2ccccc12 the results were ALOX12 inh inconclusive, BAZ2B inh -34%, HP1b binding inh 49%, JMJD2A Tudor inconclusive, G9a block -9% and Sfp inh -4%.
For c1ccc(Nc2cc(Nc3ccccc3)[nH]n2)cc1 the results were ALOX12 inh inconclusive, BAZ2B inh 45µM*, HP1b binding inh -26%, JMJD2A Tudor inconclusive, G9a block inconclusive and Sfp inh -13%.
Screening Cc1sc(-c2ccccc2)nc1-c1ccccc1 returned ALOX12 inh -32%.
For CCn1cc(CN2CCC3(CC2)CC(O)CCO3)c2cc(OC)ccc21 (stereo unspecified) the results were ALOX12 inh 35%.
Screening CCCC1(C(=O)OCC)NC(c2ccc(N(C)C)cc2)C2C(=O)N(c3ccc(F)cc3)C(=O)C21 (stereo unspecified) returned ALOX12 inh 0%, BAZ2B inh -38%, HP1b binding inh -20%, JMJD2A Tudor -35%, G9a block 2.5µM* and Sfp inh 16%.
Screening O=C(NC1CCCc2c1[nH]c1ccccc21)c1n[nH]c2c1CCCC2 (stereo unspecified) returned ALOX12 inh 22µM*.
CCOc1ccccc1OCc1nn2c(COc3ccccc3)nnc2s1 was read as ALOX12 inh inconclusive, BAZ2B inh -21%, HP1b binding inh inconclusive, JMJD2A Tudor inconclusive, G9a block inconclusive and Sfp inh 18µM*.
`Cc1nccn1-c1ccc(C#N)cc1` gave ALOX12 inh -23%.
S=C(Nc1ccc2cn[nH]c2c1)Nc1ccc(Cl)cc1Cl was read as ALOX12 inh inconclusive, BAZ2B inh inconclusive, HP1b binding inh -22%, JMJD2A Tudor inconclusive, G9a block 28µM* and Sfp inh 16µM*.
Screening COCCn1c(SCC(=O)Nc2ccccc2OC)nnc1-c1ccco1 returned ALOX12 inh 18%, BAZ2B inh -9%, HP1b binding inh 4%, JMJD2A Tudor 2%, G9a block 12% and Sfp inh 3%.
`O=S(=O)(c1ccccc1)N1CCCC1c1nc2ccccc2[nH]1` (stereo unspecified) gave ALOX12 inh 6%.
`COC(=O)c1cc2oc(C)cc2n1Cc1c(C)cc(C)cc1C` gave ALOX12 inh inconclusive, BAZ2B inh inconclusive, HP1b binding inh 20%, JMJD2A Tudor -24% and G9a block 4µM*.
`Cc1ccc(C(=O)N2CC(C(=O)NCCc3ccncc3)C3(CCOCC3)C2)cc1` (stereo unspecified) gave ALOX12 inh 7%.
COc1ccc(Cc2nc(-c3cccs3)no2)cc1OC was read as ALOX12 inh 6%, BAZ2B inh 0%, HP1b binding inh 36%, JMJD2A Tudor -2%, G9a block 50µM* and Sfp inh -1%.
`COc1cc2c(cc1OC)CN(C(=O)c1ccc3[nH]c(C)c(C)c3c1)CC2` gave ALOX12 inh -25%, BAZ2B inh 50µM*, HP1b binding inh -27%, JMJD2A Tudor inconclusive and Sfp inh -3%.
O=[N+]([O-])c1ccc2nc(SCc3cn4cccnc4n3)[nH]c2c1 was read as ALOX12 inh -7%, BAZ2B inh -1%, HP1b binding inh 49%, JMJD2A Tudor 9%, G9a block inconclusive and Sfp inh -21%.
`CCc1c(C)[nH]n(-c2nc(-c3cccc([N+](=O)[O-])c3)cs2)c1=O` gave ALOX12 inh 5%, BAZ2B inh -1%, HP1b binding inh -14%, JMJD2A Tudor inconclusive, G9a block 0%[59 µM] and Sfp inh -15%.
For CCOC(=O)c1c(/N=C/c2ccccc2O)sc2c1CCC2 the results were ALOX12 inh inconclusive, BAZ2B inh -30%, HP1b binding inh -7%, JMJD2A Tudor -27%, G9a block 71µM* and Sfp inh -14%.
For NS(=O)(=O)c1ccc(-n2ncc3c(=O)[nH]c(SCC(=O)Nc4nccs4)nc32)cc1 the results were ALOX12 inh inconclusive, BAZ2B inh -25%, HP1b binding inh 11%, JMJD2A Tudor -25%, G9a block 45µM* and Sfp inh 3%.
`COc1ccccc1NC(=O)CCC(=O)c1ccc(-c2ccccc2)cc1` gave ALOX12 inh inconclusive, BAZ2B inh 5%, HP1b binding inh -10%, JMJD2A Tudor 25µM*, G9a block -10%[59 µM] and Sfp inh -2%.
For COc1ccc(-c2cn(-c3cccc(C)c3)c(=O)[nH]2)cc1OC the results were ALOX12 inh inconclusive, BAZ2B inh inconclusive, HP1b binding inh 20%, JMJD2A Tudor -23%, G9a block 28µM* and Sfp inh -7%.
Screening O=[N+]([O-])c1cc(N=Cc2cccnc2)cc2ccc3ccccc3c12 returned ALOX12 inh 5%.

Bioassay records deposited in PubChem by National Center for Advancing Translational Sciences (NCATS).
